In PubChem BioAssay (NCI) one finds growth data, which are given here for 14 molecules.

Compounds without any hit were thinned out: in the full panel of roughly 83,000, 20% have a hit.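 Interpretation: 100, growth as untreated; towards 0, rising growth inhibition; 0, no net growth; 0 to -100, cell death. Compounds scoring below 10 were considered active.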 Values without a mark were called inactive. The source made the active and inactive calls.

Among the test systems are RPMI-8226 leukemia; OVCAR-5 ovarian; OVCAR-4 ovarian; SK-OV-3 ovarian; IGROV1 ovarian; OVCAR-3 ovarian; HS 578T breast; NCI/ADR-RES ovarian; OVCAR-8 ovarian.
What all share (assay): NCI-60 one-dose screen, 48 h (100 = growth as untreated, 0 = no growth, -100 = all killed)
Common to all, as to conditions: 10 µM unless noted

On to `COc1cc(-c2n[nH]nc2-c2ccccn2)cc(OC)c1OC`, for which the growth in the assay with RPMI-8226 leukemia is 85.1%; in the assay on OVCAR-5 ovarian, 100%; with OVCAR-4 ovarian, 88.2%; in the assay with SK-OV-3 ovarian, 98.5%; with IGROV1 ovarian, 78.2%; in the assay on OVCAR-3 ovarian it was 102%. Besides, the growth with HS 578T breast was 98%; in the assay on NCI/ADR-RES ovarian, 77.9%.
Take `O=C(O)C1CCN(S(=O)(=O)c2ccc(-c3ccccc3)cc2)CC1`: the growth with RPMI-8226 leukemia is 58.7%; in the assay with OVCAR-8 ovarian, 81.4%; with OVCAR-5 ovarian it was 125%; in the assay on OVCAR-4 ovarian, 106%; in the assay with SK-OV-3 ovarian, 111%; in the assay with OVCAR-3 ovarian it was 112%. Also, the figures for the growth with HS 578T breast and in the assay with NCI/ADR-RES ovarian were 113% and 117%, respectively.
Turning to `O=C(/C=C/c1c(-c2ccccc2)[nH]c2ccccc12)S(=O)(=O)c1ccccc1`, the growth in the assay on RPMI-8226 leukemia was 21.4%; in the assay with OVCAR-5 ovarian, 100%; in the assay with OVCAR-4 ovarian, 80.1%; in the assay with SK-OV-3 ovarian, 89.5%; in the assay on IGROV1 ovarian, 51.8%; in the assay with OVCAR-3 ovarian it was 68.9%. In addition, the growth in the assay on HS 578T breast is 90.1%; in the assay with NCI/ADR-RES ovarian, 16.4%.
As for `CN(C)CCC(=O)Nc1ccc(-n2cc(-c3cccc(NC(=S)Nc4cccc(-c5cn(-c6ccc(NC(=O)CCN(C)C)cc6)nn5)c4)c3)nn2)cc1`, the growth in the assay with OVCAR-8 ovarian is 97.3%; with OVCAR-5 ovarian, 113%; in the assay with SK-OV-3 ovarian, 115%; in the assay with IGROV1 ovarian, 85.5%; with HS 578T breast it was 137%; with NCI/ADR-RES ovarian, 113%.
For the molecule `C=C1CCC2C(C)(COC(=O)CC)C(OC(=O)CC)CCC2(C)C1C/C=C1/C(=O)OCC1OC(=O)CC` (centres undefined), the growth was -13.9% (active) with OVCAR-8 ovarian; -1.17% (active) in the assay with OVCAR-5 ovarian; 18.7% in the assay with OVCAR-4 ovarian; 103% with SK-OV-3 ovarian; -0.405% (active) in the assay with IGROV1 ovarian; -86.1% (active) with OVCAR-3 ovarian. In addition, the growth in the assay on NCI/ADR-RES ovarian is -22.9% (active).
As to `O=C(Nc1nc2ccc(OC(F)(F)F)cc2s1)c1ccc(F)cc1`, the growth in the assay on OVCAR-8 ovarian is 17.8%; in the assay with OVCAR-5 ovarian, 43%; with OVCAR-4 ovarian, 25.5%; in the assay on SK-OV-3 ovarian it was 4.63% (active); in the assay with IGROV1 ovarian, 31.1%; in the assay on OVCAR-3 ovarian, -37.8% (active). Also, the growth in the assay with HS 578T breast is 38.6%; with NCI/ADR-RES ovarian it was 6.2% (active).
With `CC[C@@H](C)/C=C(C)/C=C/C(O)=C1\C(=O)N[C@@H](Cc2ccc(OC(=O)[C@@](OC)(c3ccccc3)C(F)(F)F)cc2)C1=O`, the growth in the assay with OVCAR-8 ovarian was 103%; in the assay with OVCAR-5 ovarian it was 120%; in the assay with SK-OV-3 ovarian, 112%; in the assay with OVCAR-3 ovarian it was 67.8%; in the assay with HS 578T breast, 67.8%; in the assay with NCI/ADR-RES ovarian, 49.6%.
In the case of `CCN(CC)c1ccc(C(=C2C=CC(=[N+](CC)Cc3cccc(S(=O)(=O)O)c3)C=C2)c2ccc(N(CC)Cc3cccc(S(=O)(=O)O)c3)cc2)cc1`, the growth with RPMI-8226 leukemia was -43.1% (active); in the assay with OVCAR-5 ovarian, 68.2%; in the assay with OVCAR-4 ovarian, 67.1%; with SK-OV-3 ovarian, 85.3%; in the assay with IGROV1 ovarian, 16.1%; in the assay on OVCAR-3 ovarian it was 14.2%. In addition, the growth in the assay with HS 578T breast was 71.9%; with NCI/ADR-RES ovarian, 92.6%.
For the molecule `[N-]=[N+]=NCc1cccc(/C(O)=C/C(=O)C(=O)O)c1`, the growth in the assay on RPMI-8226 leukemia is 90.7%; with OVCAR-8 ovarian, 79.4%; with OVCAR-5 ovarian it was 63.5%; with OVCAR-4 ovarian, 94.9%; with SK-OV-3 ovarian, 107%; in the assay on OVCAR-3 ovarian, 126%. Besides, the growth was 82.6% in the assay with HS 578T breast and 78.6% in the assay with NCI/ADR-RES ovarian.
Take `C[C@H]1C(=O)N2c3ccccc3[C@@]3(O)C[C@@H](n4cnc5ccccc5c4=O)C(=O)N1[C@@H]23`: the growth with RPMI-8226 leukemia is 125%; in the assay with OVCAR-8 ovarian it was 91.7%; with OVCAR-5 ovarian, 110%; in the assay with OVCAR-4 ovarian, 109%; in the assay with SK-OV-3 ovarian it was 104%; with OVCAR-3 ovarian it was 115%. For the same molecule, in the assay on NCI/ADR-RES ovarian, the growth was 104%.
For the molecule `CCOC(=O)c1cnc2c(C)cc(C)cc2c1NCCCN(C)C`, the growth with RPMI-8226 leukemia was 7.09% (active); in the assay on OVCAR-5 ovarian, 38.6%; with OVCAR-4 ovarian, 44.4%; in the assay on SK-OV-3 ovarian, 38.6%; with IGROV1 ovarian, 5.17% (active); in the assay with OVCAR-3 ovarian it was 34.5%. The growth is 65.7% with HS 578T breast and 31.7% in the assay on NCI/ADR-RES ovarian.
As for `CCOC(=O)Nc1cc(-c2ccc(C)c(NS(C)(=O)=O)c2)nn2c(C)nnc12`, the growth was -20.4% (active) with RPMI-8226 leukemia; 32.2% in the assay with OVCAR-5 ovarian; 22.8% in the assay on OVCAR-4 ovarian; 4.31% (active) in the assay on SK-OV-3 ovarian; -45.6% (active) in the assay on IGROV1 ovarian; -10.4% (active) in the assay on OVCAR-3 ovarian. The growth was 9.38% (active) with HS 578T breast and 53.3% in the assay with NCI/ADR-RES ovarian.
As for `CCCCCCCCCCN1CCC(N2CCCCC2)CC1`, the growth with RPMI-8226 leukemia was -44.8% (active); in the assay with OVCAR-8 ovarian, -1.39% (active); with OVCAR-5 ovarian it was 41.5%; in the assay with OVCAR-4 ovarian, 53.7%; in the assay with SK-OV-3 ovarian it was 20.9%; in the assay on HS 578T breast it was -5.23% (active). Further, the growth with NCI/ADR-RES ovarian was 49.7%.
For `COC(=O)[C@H]1[C@H]2C[C@@H]3c4[nH]c5cc(OC)ccc5c4CCN3C[C@H]2C[C@@H](OC(=O)/C=C/c2cc(OC)c(OC)c(OC)c2)[C@@H]1OC`, the growth was 50.6% with OVCAR-8 ovarian; 113% in the assay on OVCAR-5 ovarian; 13.6% with OVCAR-4 ovarian; 98.6% in the assay with SK-OV-3 ovarian; 38.4% with IGROV1 ovarian; 69.3% in the assay with HS 578T breast. In addition, in the assay with NCI/ADR-RES ovarian, the growth is 49.1%.
